# Assay outcomes from PubChem.
# In the library only some 3.3% were active in any assay of this set; here they are far more common.
# ABHD5 PLIN5 PPI – blocks binding of human ABHD5 to perilipin-5; inhibition, % at 4 µM; Q00G26+Q8WTS1; 360,000 compounds, 0.78% hits; AID 602281; Split G. princeps luciferase complementation, luminescence, 4 h;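 active = inhibition above the mean inhibition across every tested compound plus 3 SD, cut at about 22% in these data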;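 also: 0% = DMSO only wells and the 100% control is not disclosed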
# PRMT1 FP inh – blocks human protein arginine methyltransferase 1 | 370,000 compounds, 1.3% hits | AID 652257 | recombinant PRMT1, activity-based probe fluorescence polarization | inhibition, % at 2.79 µM | Q99873;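 active = inhibition above about 21% made by adding two undisclosed values, limit read from the data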
# Target sequence (Q99873 whole entry, looked up): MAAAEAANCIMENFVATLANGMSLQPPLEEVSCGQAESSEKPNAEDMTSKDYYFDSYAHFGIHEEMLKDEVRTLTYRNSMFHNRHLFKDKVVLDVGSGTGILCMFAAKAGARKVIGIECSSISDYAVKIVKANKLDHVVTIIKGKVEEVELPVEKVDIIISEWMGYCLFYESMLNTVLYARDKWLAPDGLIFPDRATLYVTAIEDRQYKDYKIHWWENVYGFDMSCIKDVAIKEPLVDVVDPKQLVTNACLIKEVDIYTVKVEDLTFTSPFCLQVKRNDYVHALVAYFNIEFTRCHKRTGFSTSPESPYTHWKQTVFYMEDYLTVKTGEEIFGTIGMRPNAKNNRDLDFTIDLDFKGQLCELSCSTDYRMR
# TLR9-MyD88 inh – blocks human TLR9 binding to MyD88. Q9NR96+Q99836. CHO BLA complementation TLR9-MyD88, CCF4 FRET ratio. inhibition, % at 4.98 µM. 340,000 compounds, 0.21% hits;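 active = inhibition above the mean over all tested compounds plus 3 SD, cut at about 21% in these data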;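 also: 0% = DMSO only wells and 100% = clavulanate BLA inhibitor control wells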
# rCAG RNA binder – r(CAG) repeat RNA binding; TO-PRO-1 dye displacement fluorescence; inhibition, % at 3 µM; 370,000 compounds, 1.3% hits;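 active = inhibition above the plate cutoff, the mean of all test compounds on that plate plus 3 SD, cut at about 35% in these data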;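 also: 0% = DMSO alone and 100% = 100 µM mitoxantrone as full dye displacement; higher means more dye released from RNA so lower well fluorescence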
# TLR4 MyD88 comp – TLR4-MyD88 interaction inhibition in cells. O00206+Q99836. HeLa CL3-4 TLR4/MyD88 BLA complementation, FRET ratio. inhibition, % at 8.4 µM. 200,000 compounds, 0.18% hits; in the data active = inhibition above about 25%;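 also: 0% = vehicle and 100% = reference inhibitor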
# NOD2-RIPK2 inh – blocks binding of human NOD2 to RIPK2; inhibition, % at 4.98 µM; O43353; 360,000 compounds, 0.38% hits; AID 624267; CHO BLA complementation NOD2-RIPK2, CCF4 ratio; in the data active = inhibition above about 21%;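 also: 0% = vehicle only and 100% = reference blocker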
# NOD2 RIPK2 conf – NOD2-RIPK2 interaction inhibition confirmed; 1,200 compounds, 70% hits; inhibition, % at 4.98 µM; CHO cells, NOD2-RIPK2 BLA complementation, CCF4 FRET; shares compounds with NOD2-RIPK2 inh; AID 624370;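 active = mean inhibition across replicates above a set limit taken from the earlier primary screen, cut at about 21% in these data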;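 also: 0% = DMSO-only wells and the high end = clavulanate BLA-blocked wells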
# BLA counter – counter-screen for NOD2-RIPK2 interaction inhibitors: BLA reporter; shares compounds with NOD2-RIPK2 inh; CHO BLA reporter, CCF4 FRET ratio, counterscreen; inhibition, % at 4.98 µM; 1,200 compounds, 57% hits; AID 624371;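 active = mean inhibition above the low-control mean inhibition plus three low-control SD, cut at about 11% in these data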;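 also: 0% = DMSO only wells and 100% = clavulanate high control wells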
# An asterisk follows results filed as active; nt = not tested or not shown; ! = a repeat was not active.
SMILES,ABHD5 PLIN5 PPI,PRMT1 FP inh,TLR9-MyD88 inh,rCAG RNA binder,TLR4 MyD88 comp,NOD2-RIPK2 inh,NOD2 RIPK2 conf,BLA counter
CC1=CC(=O)C(C(C)C)=C/C1=N/OS(=O)(=O)c1ccccc1,21.7,16.0,6.3,-5.3,nt,58.9*,36.5*,0.4
COc1ccc(C2NCCc3c2[nH]c2ccccc32)cc1CN1CCc2cc(OC)c(OC)cc2C1C (centres undefined),15.7,nt,2.5,nt,nt,-8.6,nt,nt
CN1C(=O)[C@H]2[C@@H](c3ccc(F)cc3)N3C(=O)c4ccccc4NC(=O)[C@@]3(C)[C@H]2C1=O,-3.6,nt,4.5,nt,nt,22.5*,-1.9,0.4
O=C(Nc1cccc(O)c1)c1cc2nc(-c3ccccc3)cc(-c3ccccc3)n2n1,-5.4,-2.6,7.1,7.4,-8.7,21.6*,8.2,10.9*
NC(=S)N/N=C1/CCSc2ccc3ccccc3c21,-10.8,7.6,3.4,2.5,0.2,23.5*,0.6,-2.2
CCOC(=O)C1CCN(S(=O)(=O)c2ccc3c4c(cccc24)C(=O)N3CC)CC1,-5.2,-5.2,-1.1,4.0,nt,23.6*,24.0*,23.6*
CCSc1ccc(-c2cc(NC=O)c3ncc(-c4cccc(C(=O)NCCN(C)C)c4)n3c2)cc1,19.1,-0.9,nt,10.1,nt,23.2*,25.0*,-2.0
COc1ccccc1NS(=O)(=O)c1c(C)[nH]c(C)c1C(=O)N1CCCC1,3.6,-2.6,-8.8,0.1,nt,35.6*,-4.6,-7.3
O=C(C[C@@H]1C=C[C@H](NS(=O)(=O)c2ccccc2F)[C@@H](CO)O1)NCCCN1CCOCC1,-0.1,-5.0,nt,2.7,nt,-7.0,nt,nt
CCn1c(C)nnc1SCC(=O)Nc1cccc(C(F)(F)F)c1,2.4,-0.1,-11.1,1.1,nt,5.9,nt,nt
CC(=O)Nc1ccc(NC(=O)c2cc(-c3ccc(F)cc3C)n[nH]2)cc1,8.2,0.1,nt,-0.9,nt,28.3*,-21.1,-7.5
C/C=C1\COC(C(=O)NCCCN2CCCC2=O)(C(F)(F)F)C=C1C=C(C)C (centres undefined),7.7,0.1,-14.1,-1.6,nt,0.4,nt,nt
Fc1ccc(COc2ccccc2-c2ccnc3ncnn23)cc1,2.2,1.6,-11.7,-4.2,3.0,-5.6,nt,nt
CCOC(=O)CSc1nnc(NC(=O)CN2CCCCC2)s1,-4.9,-3.7,6.3,-0.1,nt,-2.5,nt,nt
Cc1ccc(S(=O)(=O)N(C)c2ccc(OCC(=O)Nc3ccc(C(=O)N(C)C)cc3)cc2)cc1C,5.4,0.1,4.6,3.0,nt,-4.8,nt,nt
O=C1CCC(=O)N1c1nc2n(n1)C(c1ccccc1)C=C(c1ccc(Br)cc1)N2 (centres undefined),5.5,8.8,14.3,1.1,9.8,38.9*,15.5,11.7*
CC(=O)Nc1ccc(C(=O)N2CCCC(c3cc(C(=O)NCc4ccc(F)cc4)no3)C2)cc1 (centres undefined),-3.9,-3.0,nt,1.2,nt,-1.8,nt,nt
Cc1cccc(C)c1NC(=O)C(CCc1ccccc1)n1c(=O)c(-c2cc3ccccc3[nH]2)nc2ccccc21 (centres undefined),4.7,-0.7,nt,19.0,nt,44.7*,41.3*,67.2*
Cc1cc(-n2c(C)cc(C(=O)CSc3nnnn3-c3ccccc3)c2C)no1,1.4,4.2,1.7,0.7,-2.0,13.5,nt,nt
Cc1cc2nc(-c3nnnn3Cc3ccccc3)c(=O)[nH]c2cc1C,-2.1,0.7,nt,8.6,nt,23.3*,12.6,14.7*
COc1ccc2c(c1)[n+](=O)c(C(C)=O)c(C)n2[O-],3.6,3.5,1.7,3.0,-0.2,1.1,nt,nt
COc1ccc(C)c2sc(NC(=O)c3cccc(N4C(=O)CCC4=O)c3)nc12,11.9,1.6,-0.9,3.4,nt,21.7*,2.7,-1.6
CSCCC(NC(=O)c1ccco1)C(=O)N1CCN(c2ccccc2O)CC1 (centres undefined),-0.3,3.3,9.2,-2.6,nt,0.5,nt,nt
O=C(Nc1ccc2c(c1)OCCO2)C(c1ccccc1F)n1c(=O)c(-c2cc3ccccc3[nH]2)nc2ccccc21 (centres undefined),-5.0,-0.5,nt,19.8,nt,48.7*,45.1*,67.5*
O=C(Nc1ccc(S(=O)(=O)N2CCCCCC2)cc1)c1[nH]ncc1[N+](=O)[O-],4.6,0.9,26.2*,33.0,nt,29.1*,14.2,9.9
SMILES,ABHD5 PLIN5 PPI,PRMT1 FP inh,TLR9-MyD88 inh,rCAG RNA binder,TLR4 MyD88 comp,NOD2-RIPK2 inh,NOD2 RIPK2 conf,BLA counter
Cc1cn([C@H]2C[C@H](O)[C@@H](/C=C/C(=O)NCCN3CCCCC3)O2)c(=O)[nH]c1=O,-0.8,0.3,nt,3.5,nt,61.4*,-1.9,-7.1
O=C(Nc1ccc2ccccc2c1)C(c1ccc(C(F)(F)F)cc1)n1c(=O)c(-c2cc3ccccc3[nH]2)nc2ccccc21 (centres undefined),-15.8,-2.8,nt,28.6,nt,46.4*,39.8*,64.7*
OC[C@@H]1[C@@H](c2ccc(F)cc2)C(c2cccc(Cl)c2)=NN1c1ccccc1,-9.7,1.5,1.8,8.0,nt,29.4*,29.5*,53.7*
COc1cccc(N2CCN(c3ncnc4c3[nH]c3ccc(F)cc34)CC2C)c1 (centres undefined),-0.9,4.5,2.8,5.9,6.0,28.3*,14.7,-0.5
Cc1ccc(CNC(=O)Nc2ccc3c(c2)N(C)C(=O)CS3)cc1,-10.7,2.7,0.1,10.5,3.9,27.2*,-2.6,-4.2
COc1ccc(NC(=O)C(c2ccc(OC)cc2)n2c(=O)c(-c3cc4ccccc4[nH]3)nc3ccccc32)cc1 (centres undefined),5.4,-0.1,nt,20.6,nt,44.0*,40.3*,66.1*
O=S1(=O)CC(N2CC=CC2)CN1Cc1cn(Cc2ccc(Cl)cc2)nn1 (centres undefined),7.6,-1.7,nt,4.0,nt,-0.7,nt,nt
Cc1cc(C)c(CC(=O)c2ccccc2)c(C)c1,-5.7,-2.9,-3.2,1.3,nt,-0.4,nt,nt
O=C(CN(c1cccc(C(F)(F)F)c1)S(=O)(=O)c1ccc(Cl)c([N+](=O)[O-])c1)NCc1ccc(F)cc1,14.9,4.0,5.9,5.5,6.8,23.3*,28.9*,-1.5
CC1CN(S(=O)(=O)c2cccc(C(=O)N3CCC(C(N)=O)CC3)c2)CC(C)O1 (centres undefined),-3.0,-8.4,1.4,-1.6,nt,-4.9,nt,nt
O=C(N/N=C/c1cccc(O)c1)c1ccccc1O,-3.4,3.4,-4.5,0.1,nt,4.3,nt,nt
COC(=O)[C@]12C[C@H](CC(=O)N3CCOCC3)C(=O)N(Cc3cccc4ccccc34)C1=C[C@H](COCc1ccccc1)O[C@@H]2C,nt,-0.6,nt,7.5,nt,nt,nt,nt
Cc1nc(CNS(=O)(=O)c2cccc(F)c2)cs1,-0.5,-0.5,-7.3,1.8,0.1,-2.2,nt,nt
CCc1cc(SC#N)cc(C)c1NC(=O)CCl,-23.3,30.7*,6.8,7.2,-12.4,24.2*,24.5*,-5.4
COc1ccc(C2C(C(=O)NCCCN3CCOCC3)c3ccccc3C(=O)N2c2ccc(OC)cc2)cc1 (centres undefined),5.0,-3.9,1.2,-2.6,-12.1,23.6*,3.7,-2.9
O=C(COC(=O)c1c[nH]c(=O)[nH]c1=O)Nc1cccc([N+](=O)[O-])c1,6.8,-2.2,7.1,0.6,nt,-9.2,nt,nt
